From PubChem BioAssay (NCATS)
Inconclusive results are not listed. Active and inactive are the calls of the source. Unless noted, calls come from the whole dose curve; as a rule, active = well fitted curve in the direction sought with a large enough effect; inconclusive = small, poorly fitted or top-dose-only effect, or another doubt; inactive = no such curve, though single readings can be large; an effect the other way counts as inactive or inconclusive.

Columns and labels:
[1] = biological target: Glucocorticoid receptor (Homo sapiens) (UniProt P04150); assay: GR-GFP Redistribution (AID 450;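 active = compounds whose dose series gives a full or clear partial fitted curve of increased nuclear translocation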; note: potency is the fitted concentration of half-maximal effect); conditions: U2OS GR-GFP nuclear translocation, laser cytometry, 2 h
Glucocorticoid receptor (Homo sapiens), sequence (P04150 whole entry, looked up, the tested form may be a part): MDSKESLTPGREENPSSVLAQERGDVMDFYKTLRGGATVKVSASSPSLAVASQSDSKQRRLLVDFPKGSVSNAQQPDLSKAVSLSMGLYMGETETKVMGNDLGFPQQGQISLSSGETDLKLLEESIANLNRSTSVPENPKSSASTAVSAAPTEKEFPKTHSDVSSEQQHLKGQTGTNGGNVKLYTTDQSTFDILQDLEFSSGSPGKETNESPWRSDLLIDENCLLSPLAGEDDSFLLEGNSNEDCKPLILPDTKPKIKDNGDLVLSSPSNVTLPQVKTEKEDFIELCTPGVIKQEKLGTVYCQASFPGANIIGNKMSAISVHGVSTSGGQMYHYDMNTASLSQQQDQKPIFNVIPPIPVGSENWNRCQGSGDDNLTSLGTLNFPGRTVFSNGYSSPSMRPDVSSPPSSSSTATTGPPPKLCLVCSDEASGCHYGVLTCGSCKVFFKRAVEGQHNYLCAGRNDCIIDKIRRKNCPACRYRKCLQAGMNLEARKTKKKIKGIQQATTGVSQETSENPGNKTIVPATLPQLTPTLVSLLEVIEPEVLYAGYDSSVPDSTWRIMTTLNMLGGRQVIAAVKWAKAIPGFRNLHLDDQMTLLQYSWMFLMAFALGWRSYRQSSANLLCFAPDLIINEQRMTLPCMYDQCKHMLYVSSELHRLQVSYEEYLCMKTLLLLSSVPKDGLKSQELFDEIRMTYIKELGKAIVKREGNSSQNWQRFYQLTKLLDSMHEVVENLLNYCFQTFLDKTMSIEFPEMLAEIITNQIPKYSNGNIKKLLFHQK

[2] = biological target: Glucocorticoid receptor (Homo sapiens) (UniProt P04150); assay: GR-EFC Redistribution (AID 451; calls by dose curve; note: potency is the fitted concentration of half-maximal effect); conditions: CHO-K1 GR-EFC translocation, beta-gal luminescence, 2 h
In short: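 CHO-K1 cells expressing nuclear EA and GR-ED fragments of b-gal; compounds titrated up to 46 uM final, 2 h at 37 C. GR nuclear translocation read as complemented b-gal luminescence after 1 h RT detection.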

[3] = biological target: Mitogen-activated protein kinase 10 (Mus musculus) (UniProt Q61831); assay: JNK3 AlphaScreen Assay (AID 530; active = well fitted curve in either direction with a large enough effect, not every such curve was filed as active;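 note: kinase came from lysate of stimulated human HepG2 cells; signal reports phosphorylation of biotinylated GST-cJun 1-79 at Ser73 with 10 µM ATP; % is set by controls: 0 for no effect and ±100 for the full control effect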); conditions: JNK3 lysate, c-Jun phosphorylation; series mostly up to 57.1 µM
In short: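 qHTS format: compounds tested as titrations against IL-1beta/TNF-alpha-activated HepG2 lysate JNK3 with biotin-GST-cJun substrate and 10 uM ATP at room temperature. Loss of anti-phospho-cJun AlphaScreen signal indicates inhibition.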

[4] = biological target: 3',5'-cyclic-AMP phosphodiesterase 4B (Homo sapiens) (UniProt Q07343); assay: qHTS Assay for Inhibitors of PDE-IV (AID 607; active = well fitted activation curve with a large enough effect in the main read-out, with a control signal flat, not every such curve was filed as active; note: % of control where 0% means no effect); conditions: HEK293 ACTOne CNG channel cells, membrane potential fluorescence; series mostly up to 22.9 µM
3',5'-cyclic-AMP phosphodiesterase 4B (Homo sapiens), sequence (Q07343 whole entry, looked up): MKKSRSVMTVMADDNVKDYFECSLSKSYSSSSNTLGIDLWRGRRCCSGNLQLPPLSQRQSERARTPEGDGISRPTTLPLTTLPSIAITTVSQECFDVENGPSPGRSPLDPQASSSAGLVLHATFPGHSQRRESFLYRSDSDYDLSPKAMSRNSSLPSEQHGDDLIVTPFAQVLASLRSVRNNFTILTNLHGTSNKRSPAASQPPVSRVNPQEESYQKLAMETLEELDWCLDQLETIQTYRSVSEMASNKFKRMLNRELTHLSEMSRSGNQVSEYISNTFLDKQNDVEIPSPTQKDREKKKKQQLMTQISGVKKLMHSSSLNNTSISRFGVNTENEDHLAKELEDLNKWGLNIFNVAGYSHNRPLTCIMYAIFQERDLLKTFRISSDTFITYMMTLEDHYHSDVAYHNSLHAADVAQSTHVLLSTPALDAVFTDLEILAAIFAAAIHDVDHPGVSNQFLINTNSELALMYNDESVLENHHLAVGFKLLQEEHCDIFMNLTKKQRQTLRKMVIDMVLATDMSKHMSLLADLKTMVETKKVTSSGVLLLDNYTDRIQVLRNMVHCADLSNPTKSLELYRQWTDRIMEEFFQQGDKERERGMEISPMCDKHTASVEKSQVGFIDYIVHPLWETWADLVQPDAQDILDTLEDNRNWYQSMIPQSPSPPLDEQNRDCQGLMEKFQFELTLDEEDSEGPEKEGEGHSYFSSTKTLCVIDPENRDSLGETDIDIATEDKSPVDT
In short: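 Cell-based read-out of cAMP via a modified cyclic nucleotide-gated channel and membrane potential dye (535/590 nm) in HEK293 cells expressing PDE4 endogenously. Compounds tested up to 22.9 uM final; 100 uM RO 20-1724 reference.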

[5] = biological target: Ubiquitin carboxyl-terminal hydrolase 1 (Homo sapiens) (UniProt O94782); assay: Inhibitors of USP1/UAF1: Pilot qHTS (AID 504865); conditions: purified USP1/UAF1, Ub-rhodamine cleavage fluorescence; series mostly up to 114 µM;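 note: rhodamine fluorescence freed from ubiquitin-rhodamine substrate followed over time; top concentration of the series differs between compounds; % is set by controls: 0 for no effect and ±100 for the full control effect; nearly all actives have a fitted effect of over 35% in size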
Ubiquitin carboxyl-terminal hydrolase 1 (Homo sapiens), sequence (O94782 whole entry, looked up): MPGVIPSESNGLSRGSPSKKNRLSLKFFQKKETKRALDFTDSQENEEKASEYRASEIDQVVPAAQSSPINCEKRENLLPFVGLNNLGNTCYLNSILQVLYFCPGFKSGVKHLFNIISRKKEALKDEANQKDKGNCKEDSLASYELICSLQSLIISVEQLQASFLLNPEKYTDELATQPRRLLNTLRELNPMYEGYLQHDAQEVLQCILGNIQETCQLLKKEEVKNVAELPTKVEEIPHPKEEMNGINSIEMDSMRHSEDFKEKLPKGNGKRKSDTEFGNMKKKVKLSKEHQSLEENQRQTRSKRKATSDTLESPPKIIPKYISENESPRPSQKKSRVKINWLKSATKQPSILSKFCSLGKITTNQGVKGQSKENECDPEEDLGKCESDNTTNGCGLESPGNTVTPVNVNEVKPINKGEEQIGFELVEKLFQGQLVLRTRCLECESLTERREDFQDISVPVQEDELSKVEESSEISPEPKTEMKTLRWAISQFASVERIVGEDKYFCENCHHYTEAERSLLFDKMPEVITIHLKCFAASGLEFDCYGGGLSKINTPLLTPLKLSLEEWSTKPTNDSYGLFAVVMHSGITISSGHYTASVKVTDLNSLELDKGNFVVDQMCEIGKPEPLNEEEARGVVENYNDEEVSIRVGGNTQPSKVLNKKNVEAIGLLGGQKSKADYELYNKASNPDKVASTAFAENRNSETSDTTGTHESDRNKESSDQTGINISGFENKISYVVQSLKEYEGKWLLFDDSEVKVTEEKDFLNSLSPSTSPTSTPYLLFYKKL
In short: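 Deubiquitinase activity followed as kinetic rhodamine fluorescence release from 150 nM Ub-Rho. 1 nM USP1/UAF1 with compound, after 15 min room-temperature preincubation, in HEPES pH 7.8 buffer containing TCEP, EDTA, BSA and Tween-20.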

[6] = test system: Zika virus NS2B-NS3 protease; assay: Primary screen GU AMC qHTS for Zika virus inhibitors (AID 1347154); conditions: Zika NS2B-NS3 unlinked protease, AMC fluorogenic substrate; series mostly up to 54.1 µM; note: nearly all actives have a fitted effect of over 70% in size; note: potency is the fitted concentration of half-maximal effect;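 for activity change, negative = inhibition: 0% = no-inhibitor control and -100% = no-enzyme control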
In short: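 Unlinked Zika NS2B hydrophilic domain–NS3 protease complex at 25 nM in 10 mM Tris-HCl pH 8.0, 0.01% Tween 20, with an AMC peptide substrate. Fluorescence change (340/450 nm) over 15 min at room temperature, normalized to controls, fitted to 4-parameter Hill.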

[7] = Primary qHTS for small molecule stabilizers of the endoplasmic reticulum resident proteome: Secreted ER Calcium Modulated Protein (SERCaMP) assay (AID 1508630); conditions: SH-SY5Y GLuc-SERCaMP (Gaussia luciferase released on ER calcium loss) secretion, thapsigargin, luminescence; series mostly up to 38.4 µM; note: % is set by controls: 0 for no effect and ±100 for the full control effect
In short: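 GLuc-SERCaMP-expressing SH-SY5Y cells, pretreated 16 h with compound, are challenged with thapsigargin to empty ER calcium stores; after 4 h, coelenterazine is added directly to the medium and luminescence is imaged.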

[8] = biological target: Cytochrome P450 1A2 (Homo sapiens) (UniProt P05177); assay: p450-cyp1a2 (AID 410; calls by dose curve; note: potency is the fitted concentration of half-maximal effect;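 for activity change, negative = inhibition: -100% = full effect of reference inhibitor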); conditions: recombinant CYP1A2, luciferin-ME demethylation, luminescence; series mostly up to 57 µM
Cytochrome P450 1A2 (Homo sapiens), sequence (P05177 whole entry, looked up): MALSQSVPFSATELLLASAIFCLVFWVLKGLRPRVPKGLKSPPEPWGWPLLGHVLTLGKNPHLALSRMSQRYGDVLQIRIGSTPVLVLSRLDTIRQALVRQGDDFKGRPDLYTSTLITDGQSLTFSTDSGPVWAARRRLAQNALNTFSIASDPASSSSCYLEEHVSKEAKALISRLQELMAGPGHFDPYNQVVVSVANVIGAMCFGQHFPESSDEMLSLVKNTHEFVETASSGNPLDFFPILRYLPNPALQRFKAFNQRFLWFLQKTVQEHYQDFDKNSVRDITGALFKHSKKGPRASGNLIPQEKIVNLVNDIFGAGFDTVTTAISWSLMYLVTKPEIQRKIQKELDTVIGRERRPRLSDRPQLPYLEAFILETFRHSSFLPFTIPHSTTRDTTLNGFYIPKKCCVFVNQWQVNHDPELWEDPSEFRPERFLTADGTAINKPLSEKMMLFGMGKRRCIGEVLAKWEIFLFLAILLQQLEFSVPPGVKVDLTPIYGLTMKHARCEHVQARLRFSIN
In short: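 Inhibition was calculated relative to 57 uM furafylline (full inhibition). The reaction used human CYP1A2 at 20nM with Luciferin-ME at its Km, 100uM, driven by an NADPH-regenerating system for 60 min at room temperature.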

[9] = biological target: DNA dC->dU-editing enzyme APOBEC-3G (Homo sapiens) (UniProt Q9HC16); assay: qHTS for inhibitors of Vif-A3G interactions: Validation (AID 588379); conditions: Vif-A3G protein interaction assay; series mostly up to 46.1 µM; note: 0% is about no effect
DNA dC->dU-editing enzyme APOBEC-3G (Homo sapiens), sequence (Q9HC16 whole entry, looked up): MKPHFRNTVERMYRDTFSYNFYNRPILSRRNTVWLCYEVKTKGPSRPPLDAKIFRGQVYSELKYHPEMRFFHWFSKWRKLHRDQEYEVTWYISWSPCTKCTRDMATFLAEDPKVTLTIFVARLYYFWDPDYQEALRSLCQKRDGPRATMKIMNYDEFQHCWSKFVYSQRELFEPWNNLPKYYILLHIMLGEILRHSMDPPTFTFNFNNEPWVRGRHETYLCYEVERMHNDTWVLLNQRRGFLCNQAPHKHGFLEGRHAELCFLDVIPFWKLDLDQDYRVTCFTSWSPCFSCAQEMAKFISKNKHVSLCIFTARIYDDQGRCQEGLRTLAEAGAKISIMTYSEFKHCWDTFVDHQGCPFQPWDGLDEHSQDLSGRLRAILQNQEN
In short: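 HeLa cells stably expressing Vif and A3G-eYFP, 700 cells/well, incubated overnight at 37 deg C, then exposed to compound overnight at 37 deg C. Inhibition of Vif-mediated degradation read as increased yellow fluorescence (Ex 488/Em 500-530) by laser-scanning cytometry.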

[10] = biological target: Cytochrome P450 3A4 (Homo sapiens) (UniProt P08684); assay: qHTS Assay for Activators of Cytochrome P450 3A4 (AID 885); conditions: recombinant CYP3A4, Luciferin-PPXE luminescence, 60 min; series mostly up to 57.1 µM; note: nearly all actives have a fitted effect of over 65% in size; note: potency is the fitted concentration of half-maximal effect
Cytochrome P450 3A4 (Homo sapiens), sequence (P08684 whole entry, looked up): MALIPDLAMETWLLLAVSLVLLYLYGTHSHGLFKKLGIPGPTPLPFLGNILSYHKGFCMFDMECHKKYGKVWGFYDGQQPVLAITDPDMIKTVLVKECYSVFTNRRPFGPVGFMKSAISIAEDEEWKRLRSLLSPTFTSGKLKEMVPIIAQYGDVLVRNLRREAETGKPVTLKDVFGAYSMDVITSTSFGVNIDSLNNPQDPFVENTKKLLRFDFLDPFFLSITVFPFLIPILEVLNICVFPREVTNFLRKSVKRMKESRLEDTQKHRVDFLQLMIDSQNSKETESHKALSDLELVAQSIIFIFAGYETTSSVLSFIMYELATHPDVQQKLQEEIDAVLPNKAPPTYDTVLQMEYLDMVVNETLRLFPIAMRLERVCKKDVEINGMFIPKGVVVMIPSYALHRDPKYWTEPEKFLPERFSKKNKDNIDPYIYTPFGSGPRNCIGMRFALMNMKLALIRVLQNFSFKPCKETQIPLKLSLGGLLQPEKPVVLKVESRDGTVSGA
In short: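 Signal was normalized against complete inhibition by 57 uM ketoconazole. The reaction used 20nM CYP3A4 with 25uM Luciferin-PPXE, 10-min compound preincubation and a 60-min NADPH-supported step at RT.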

[11] = qHTS Assay for Lipid Storage Modulators (AID 1519; calls by dose curve; for activity change, negative = inhibition: % is set by controls: 0 for no effect and ±100 for the full control effect); conditions: Drosophila S3 cells, BODIPY lipid droplet/cell ratio, laser cytometry, cells loaded with oleic acid
In short: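 Cells seeded at 5,000 per well were treated with compounds over a concentration series and loaded with oleic acid (400 uM, as added). Lipid droplet fluorescence (488 nm excitation, 500-530 nm channel) was read by laser-scanning cytometry and normalized to 20 uM Triacsin C.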

C[C@H](N)Cc1cnc[nH]1
inactive: Potency [1] > 46 µM | Potency [2] > 46 µM | outcome [3] | Potency [4] | Potency [5] | Potency [6] | Potency [7]

COc1ccc(C[C@H]2NC[C@H](O)[C@@H]2OC(C)=O)cc1
inactive: Potency [8] | Potency [1] > 46 µM | Potency [2] > 46 µM | Potency [4] | Potency [5] | Potency [9] | Potency [6] | Potency [7]

O=C1NCN(c2ccccc2)C12CCN(C[C@H]1COc3ccccc3O1)CC2
inactive: outcome [3] | Potency [4] | Potency [9] | Potency [6] | Potency [7]
active: Potency [8] 12.6 µM

CN1[C@@H]2CC[C@H]1CC(O[C@@H](c1ccccc1)c1ccc(Cl)cc1)C2 (stereo not given in full)
inactive: Potency [8] | Potency [1] > 46 µM | Potency [2] > 46 µM | Potency [10] | Potency [9] | Potency [6] | Potency [7]

COc1ccc(-n2nc(C(F)(F)F)cc2-c2ccc(Cl)cc2)cc1
active: Potency [8] 0.501 µM
inactive: Potency [1] > 46 µM | Potency [2] > 46 µM | Potency [10] | Potency [6] | Potency [7]

Cc1nc(N)sc1CCN
inactive: Potency [1] > 46 µM | Potency [2] > 46 µM | outcome [3] | Potency [4] | activity change, negative = inhibition ([11]; at 57.5 µM (top of the series)) 3.05% | Potency [5] | Potency [9] | Potency [6] | Potency [7]
-8.41%: max response ([11]; measured here: cell count channel max response)
-2.18%: max response ([11]; measured here: lipid channel max response)

CN1CCN(C(=O)OC2c3nccnc3C(=O)N2c2ccc(Cl)cn2)CC1 (stereo not given)
inactive: Potency [6] | Potency [7]

O=C(/C=C\c1ccc(Cl)cc1)N[C@@]12CCC(=O)[C@@H]3Oc4c(O)ccc5c4[C@@]31CCN(CC1CC1)[C@@H]2C5
active: Potency [1] 1.63 µM
inactive: Potency [2] > 46 µM | outcome [3] | Potency [10] | Potency [5] | Potency [6] | Potency [7]

CCOC(=O)c1ncn2c1CN(C)C(=O)c1cc(N=[N+]=[N-])ccc1-2
inactive: Potency [6] | Potency [7]

CC[C@@H](CO)NC(=O)[C@H]1C=C2c3cccc4[nH]cc(c34)C[C@H]2N(C)C1
inactive: Potency [1] > 46 µM | Potency [2] > 46 µM | Potency [4] | Potency [9] | Potency [7]
active: Potency [6] 29.9 µM

CCOC(OCC)P(=O)(O)CCCN
inactive: Potency [2] > 46 µM | outcome [3] | Potency [5] | Potency [6] | Potency [7]

CN[C@@H]1C[C@H](c2ccc(Cl)c(Cl)c2)c2ccccc21
inactive: Potency [2] > 46 µM | Potency [9] | Potency [6] | Potency [7]

CC1=C(O)C(=O)[C@H]2O[C@@H]2C1=O
inactive: Potency [8] | Potency [2] > 46 µM | outcome [3] | Potency [4] | Potency [5] | Potency [6] | Potency [7]

Cc1ccc2cc3c(ccc4ccccc43)c3c2c1CC3
inactive: Potency [6] | Potency [7]

O=C1/C(=C\c2ccccc2)C[C@@]2(O)[C@H]3Cc4ccc(O)c5c4[C@@]2(CCN3CC2CC2)[C@@H]1O5
active: Potency [8] 31.6 µM
inactive: Potency [1] > 46 µM | Potency [2] > 46 µM | Potency [10] | Potency [5] | Potency [9] | Potency [6] | Potency [7]

CCN1C[C@]2(COC(=O)c3ccccc3N3C(=O)C[C@H](C)C3=O)CC[C@H](OC)[C@@]34[C@@H]5C[C@H]6[C@H](OC)[C@H]5[C@](O)(C[C@@H]6OC)[C@@](O)([C@@H](OC)[C@@H]23)[C@@H]14
inactive: Potency [2] > 46 µM | Potency [5] | Potency [9] | Potency [6] | Potency [7]

C#CCN1C(C)=C(C(=O)CCO)[C@@H](c2cccc(-n3oo3)c2)C(C(=O)OC)=C1C
inactive: Potency [1] > 46 µM | Potency [2] > 46 µM | outcome [3] | Potency [9] | Potency [6] | Potency [7]

C/C(=C\[C@@H](N)C(=O)O)CP(=O)(O)O
inactive: Potency [2] > 46 µM | outcome [3] | Potency [5] | Potency [6] | Potency [7]

CS(=O)(=O)Nc1ccc(Cc2noc(-c3ccc4[nH]cc(CCN)c4c3)n2)cc1
inactive: Potency [1] > 46 µM | Potency [2] > 46 µM | Potency [10] | Potency [5] | Potency [6] | Potency [7]
active: Potency [8] 0.0316 µM

CC(C)[C@@H]1CN[C@H](C(=O)O)[C@@H]1CC(=O)O
inactive: Potency [1] > 46 µM | Potency [2] > 46 µM | outcome [3] | Potency [5] | Potency [9] | Potency [6] | Potency [7]

Cc1ncc(C[n+]2csc(CCO)c2C)c(=O)[nH]1
inactive: Potency [6] | Potency [7]

c1ccc(CCCCN2CCC(c3ccccc3)CC2)cc1
inactive: Potency [1] > 46 µM | Potency [2] > 46 µM | outcome [3] | Potency [9] | Potency [6] | Potency [7]
active: Potency [8] 15.8 µM | Potency [10] 31.6 µM

C=C(C)[C@H]1CN[C@H](C(=O)O)[C@@H]1CC(=O)O
inactive: Potency [8] | Potency [2] > 46 µM | outcome [3] | Potency [4] | Potency [5] | Potency [9] | Potency [6] | Potency [7]

O=C(O)[C@@H]1C[C@H]2C[C@@H](CP(=O)(O)O)CC[C@H]2CN1
inactive: Potency [1] > 46 µM | Potency [2] > 46 µM | Potency [5] | Potency [6] | Potency [7]

CCCCC1(C2CCCC2)Cc2cc(OCCCC(=O)O)c(Cl)c(Cl)c2C1=O (stereo not given)
inactive: Potency [6] | Potency [7]

CCCCC[C@H]1C(=O)O[C@H](C)[C@H](NC(=O)c2cccc(NC=O)c2O)C(=O)O[C@@H](C)[C@@H]1OC(=O)CC(C)C
inactive: Potency [6] | Potency [7]
